For experiment [1], the target named is Mitogen-activated protein kinase 10 (Mus musculus) (UniProt Q61831). The experiment can be described thus: JNK3 AlphaScreen Assay (AID 530; active = well fitted curve in either direction with a large enough effect, not every such curve was filed as active;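 also: kinase came from lysate of stimulated human HepG2 cells; signal reports phosphorylation of biotinylated GST-cJun 1-79 at Ser73 with 10 µM ATP; series mostly up to about 57 µM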). The method in brief: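 Compound titrations were preincubated 15 minutes at room temperature with substrate, antibody and pre-activated JNK3-containing HepG2 lysate. Reactions were started with 10 uM ATP and stopped with EDTA-containing bead buffer for AlphaScreen detection.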

Experiment [2] concerns the target Cytochrome P450 3A4 (Homo sapiens) (UniProt P08684). The experiment can be described thus: qHTS Assay for Inhibitors and Substrates of Cytochrome P450 3A4 (AID 884). Also: potency is read from the fitted curve at half-maximal effect; nearly all actives have a fitted effect of over 50% in size. The gist of the method:
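20 nM human CYP3A4 with 25 uM Luciferin-PPXE (at KM) in 200 mM KPO4, preincubated 10 min with compound; NADPH regeneration started a 60 min RT reaction. Luciferin detected by luminescence, normalized to 57 uM ketoconazole as full inhibition.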

Experiment [3] has the same target. The experiment can be described thus: qHTS Assay for Activators of Cytochrome P450 3A4 (AID 885). Also: nearly all actives have a fitted effect of over 65% in size. The method in brief:
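20nM CYP3A4 + 25uM Luciferin-PPXE (=KM), 200mM KPO4; cpd 10 min RT; NADPH regen, 60 min RT; stop w/ detection buffer, 20 min; luminescence. Normalized to 57 uM ketoconazole.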

Each structure is given as a SMILES string. Inconclusive results are not listed. A call without a number means that no potency is given here. Active and inactive are the calls of the source. Unless noted, calls follow the shape of the dose curve; as a rule, active = well fitted curve in the direction sought with a large enough effect; inconclusive = small, poorly fitted or top-dose-only effect, or another doubt; inactive = no such curve, though single readings can be large; an effect the other way counts as inactive or inconclusive.

Chain of Cytochrome P450 3A4 (Homo sapiens) (P08684 whole entry, looked up): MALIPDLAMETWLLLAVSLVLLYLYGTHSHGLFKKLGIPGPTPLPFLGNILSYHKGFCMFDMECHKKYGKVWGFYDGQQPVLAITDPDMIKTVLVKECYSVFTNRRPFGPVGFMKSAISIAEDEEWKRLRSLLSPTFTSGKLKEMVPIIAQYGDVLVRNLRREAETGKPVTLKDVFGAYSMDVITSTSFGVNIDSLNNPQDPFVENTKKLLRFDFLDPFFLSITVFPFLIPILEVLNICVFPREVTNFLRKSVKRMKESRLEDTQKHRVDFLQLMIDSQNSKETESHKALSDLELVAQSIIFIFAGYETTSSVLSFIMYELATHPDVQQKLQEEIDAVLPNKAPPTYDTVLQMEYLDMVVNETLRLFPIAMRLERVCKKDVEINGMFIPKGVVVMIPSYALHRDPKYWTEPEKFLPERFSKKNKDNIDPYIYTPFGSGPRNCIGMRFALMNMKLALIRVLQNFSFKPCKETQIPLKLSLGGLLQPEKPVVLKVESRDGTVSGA

In the case of `CC(C)CC1(C(=O)NCCN2CCOCC2)C=CCN1C(=O)c1ccccc1` (stereo unspecified), the result in experiment [1] was inactive. Further, the Potency in experiment [2] was 12.6 µM (active). Further, the Potency result in experiment [3] was “inactive”.
As to `COC(=O)c1ccc(C(NC(=O)OCc2ccccc2)/C(C)=C/[C@@H](C)C(=O)N2CCN(C)CC2)cc1` (stereo partly specified), the result in experiment [1] was inactive. The Potency in experiment [2] is 1.26 µM (active). The Potency entry in experiment [3] is “inactive”.
Turning to `CC(=O)N1[C@H](C)C=C[C@]1(Cc1ccccc1)C(=O)NCc1ccccn1`, the result in experiment [1] was inactive. In experiment [3], the Potency result is “inactive”.
In the case of `CNC(=O)[C@]1(C)C[C@H]1[C@H](NC(=O)[C@]1(C)C[C@H]1[C@H](NC(=O)OCc1ccccc1)c1ccccc1)c1ccccc1`, in experiment [1], the molecule was called inactive. The Potency in experiment [2] was 15.8 µM (active). For the same molecule, the Potency entry in experiment [3] is “inactive”.
As for `CNC(=O)[C@H](C)/C=C(\c1cccnc1)C(NC(=O)OCc1ccccc1)c1ccc(C(=O)OC)cc1` (stereo partly specified), in experiment [1], the call was inactive. Also, the Potency result in experiment [3] is “inactive”.
For `COCCNC(=O)[C@@]1(Cc2ccccc2)C=C[C@@H](C)N1C(C)=O`, the call in experiment [1] was inactive. The Potency entry in experiment [3] was “inactive”.
On to `CC(Cc1ccccc1)C(=O)N[C@@H](CO)Cc1ccccc1` (stereo partly specified), for which the result in experiment [1] was inactive. Besides, the Potency in experiment [2] is 15.8 µM (active). Besides, the Potency entry in experiment [3] was “inactive”.
Take `CC1(C)OCC(CSC2=C(SCC3COC(C)(C)O3)C(=O)c3ncccc3C2=O)O1` (stereo unspecified): in experiment [1], the molecule was classed as inactive. Further, in experiment [2], the Potency was 15.8 µM (active). Further, the Potency entry in experiment [3] was “inactive”.
Consider `CC1(C(=O)NCC2CC2)C=CC2(CCCCC2)N1C(=O)c1ccccc1` (stereo unspecified), for which the result in experiment [1] was inactive. Besides, the Potency in experiment [2] is 7.94 µM (active). Further, in experiment [3], the Potency result was “inactive”.
As to `COC(=O)c1ccc(C(NC(=O)OCc2ccccc2)/C(=C/[C@@H](C)C(=O)NC2CCCCC2)c2cccnc2)cc1` (stereo partly specified), the call in experiment [1] was inactive. For the same molecule, in experiment [2], the Potency was 1.26 µM (active). Moreover, the Potency result in experiment [3] is “inactive”.
On to `COC(=O)c1ccc(C(NC(=O)OCc2ccccc2)/C(F)=C/[C@@H](C)C(=O)NCCN2CCOCC2)cc1` (stereo partly specified), for which, in experiment [1], the outcome was inactive. The Potency in experiment [2] is 3.98 µM (active). In addition, the Potency entry in experiment [3] was “inactive”.
Regarding `COC(=O)c1ccc(C(NC(=O)OCc2ccccc2)/C(I)=C/[C@@H](C)C(=O)Nc2ccccc2)cc1` (stereo partly specified), the outcome in experiment [1] was inactive. Further, the Potency in experiment [2] is 2 µM (active). In addition, the Potency entry in experiment [3] is “inactive”.
As to `COC(=O)[C@@]1(C)C[C@@H]1[C@@H](NC(=O)[C@@]1(C)C[C@@H]1[C@@H](NC(=O)[C@@]1(C)C[C@@H]1[C@@H](NC(=O)[C@@]1(C)C[C@@H]1[C@@H](NC(=O)OCc1ccccc1)c1ccccc1)c1ccccc1)c1ccccc1)c1ccccc1`, the molecule was called inactive in experiment [1]. In addition, the Potency entry in experiment [3] was “inactive”.
`COC(=O)c1ccc(C(NC(=O)OCc2ccccc2)/C(=C/[C@@H](C)C(=O)NCc2nc3ccccc3s2)c2cccnc2)cc1` (stereo partly specified): in experiment [1], the molecule was classed as inactive. The Potency in experiment [2] is 2 µM (active). The Potency result in experiment [3] was “inactive”.
For `CCCCCCN(C(=O)CCCCCN1C(=O)NC(c2ccc(-c3ccccc3)cc2)C(C(=O)OCc2ccccc2)=C1C)C(C(=O)NCCCC)c1ccc(O)c(C(=O)OC)c1` (stereo unspecified), the call in experiment [1] was inactive. The Potency in experiment [2] is 10 µM (active). For the same molecule, the Potency entry in experiment [3] is “inactive”.
As to `C[C@]1(C(=O)NCCN2CCOCC2)C=C[C@@H](Cc2ccccc2)N1C(=O)c1ccccc1`, in experiment [1], the molecule was classed as inactive. Besides, the Potency in experiment [2] is 7.94 µM (active). The Potency result in experiment [3] is “inactive”.
For the molecule `COC(=O)[C@H](Cc1ccccc1)NC(=O)[C@]1(C)C[C@H]1[C@H](NC(=O)OCc1ccccc1)c1ccccc1`, the result in experiment [1] was inactive. For the same molecule, in experiment [2], the Potency is 2 µM (active). For the same molecule, the Potency result in experiment [3] is “inactive”.
In the case of `CNC(=O)[C@]1(C)C[C@H]1[C@H](NC(=O)[C@]1(C)C[C@H]1[C@H](NC(=O)[C@]1(C)C[C@H]1[C@H](NC(=O)[C@]1(C)C[C@H]1[C@H](NC(=O)OCc1ccccc1)c1ccccc1)c1ccccc1)c1ccccc1)c1ccccc1`, in experiment [1], the molecule was classed as inactive. Also, in experiment [2], the Potency is 12.6 µM (active). Further, the Potency entry in experiment [3] was “inactive”.
Regarding `COC(=O)CNC(=O)C1(C)C=CC2(CCCCC2)N1C(=O)OC` (stereo unspecified), the result in experiment [1] was inactive. Also, the Potency entry in experiment [3] was “inactive”.
For `CNC(=O)[C@@H]1C[C@H]1[C@@H](NC(=O)OCc1ccccc1)c1ccccc1`, the result in experiment [1] was inactive. In experiment [2], the Potency is 12.6 µM (active). Besides, in experiment [3], the Potency result was “inactive”.
For `C[C@]1(C(=O)NCC2CC2)C=C[C@@H](Cc2ccccc2)N1C(=O)c1ccccc1`, in experiment [1], the molecule was classed as inactive. Further, in experiment [2], the Potency was 2 µM (active). Besides, the Potency result in experiment [3] is “inactive”.
For `COC(=O)c1ccc(C(NC(=O)OCc2ccccc2)/C(C)=C/[C@@H](C)C(=O)NCc2cccnc2)cc1` (stereo partly specified), the result in experiment [1] was inactive. For the same molecule, the Potency in experiment [2] was 0.794 µM (active). For the same molecule, the Potency entry in experiment [3] is “inactive”.
In the case of `CC(=O)N1[C@H](C)C=C[C@]1(Cc1ccccc1)C(=O)O`, the molecule was called inactive in experiment [1]. Also, in experiment [3], the Potency result was “inactive”.
`C[C@@H]1C=C[C@](Cc2ccccc2)(C(=O)NCCCNc2ncc(C(F)(F)F)cc2Cl)N1C(=O)c1ccccc1`: in experiment [1], the outcome was inactive. In experiment [3], the Potency result was “inactive”.
For the molecule `COC(=O)[C@H](Cc1ccccc1)NC(=O)[C@H]1C[C@@H]1[C@H](NC(=O)OCc1ccccc1)c1ccccc1`, the result in experiment [1] was inactive. Moreover, in experiment [2], the Potency is 7.94 µM (active). In addition, the Potency entry in experiment [3] is “inactive”.
`CCCCNC(=O)C(c1ccc(OCC(=O)OC)c(C(=O)OC)c1)N(Cc1ccccc1)C(=O)CCCCCN1C(=O)NC(c2ccc(-c3ccccc3)cc2)C(C(=O)OCc2ccccc2)=C1C` (stereo unspecified): the molecule was classed as inactive in experiment [1]. Besides, the Potency in experiment [2] was 5.01 µM (active). In experiment [3], the Potency result is “inactive”.

The values above are taken from PubChem BioAssay (NCATS).
